# Screens (PubChem)
# Sampled rows, rich in hits. Any-hit rate of the full collection: about 6%.
# D3 ag: activates the human D3 dopamine receptor | P35462 | D3R DiscoveRx beta-arrestin cells, luminescence, 90 min | max activation, % | 410,000 tested, 0.58% active | AID 652048; in the data active = max activation above about 30%
# Target sequence (P35462 whole entry, looked up): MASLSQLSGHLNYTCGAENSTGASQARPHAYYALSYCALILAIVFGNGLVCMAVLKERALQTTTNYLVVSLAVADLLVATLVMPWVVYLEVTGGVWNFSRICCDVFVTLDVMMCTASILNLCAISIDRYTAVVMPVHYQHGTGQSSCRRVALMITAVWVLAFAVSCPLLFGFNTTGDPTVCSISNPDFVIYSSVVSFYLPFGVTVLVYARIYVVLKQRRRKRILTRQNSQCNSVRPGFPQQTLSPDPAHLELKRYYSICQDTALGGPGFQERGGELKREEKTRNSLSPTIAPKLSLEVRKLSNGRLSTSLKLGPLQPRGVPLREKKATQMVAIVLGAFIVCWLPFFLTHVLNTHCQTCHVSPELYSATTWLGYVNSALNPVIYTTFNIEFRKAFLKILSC
#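 Cells at 1500/well, incubated overnight, then treated with pinned compounds (dopamine as control) for 90 min at 37 degrees C. DiscoveRx reagent added for 30 - 60 minutes at room temperature; luminescence read.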
# D1 antag: human D1 dopamine receptor antagonism; P21728; HEK293 TREx D1 cells, calcium flux, dopamine EC80; active compounds read low; activity change, negative = inhibition, % at 10 µM; 360,000 tested, 3.2% active; AID 504652; in the data active = activity change below about -30%
#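 After overnight tetracycline induction at 30 C, force-coupled D1 HEK293 cells took up a no-wash calcium dye at room temperature. Compounds were added and monitored 180 s, and the response to EC80 dopamine was then recorded.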
# D1 potentiator: enhances dopamine response at the human D1 receptor | potentiation, % at 10 µM | AID 504651 | 360,000 tested, 0.036% active | HEK293 TREx D1 cells, calcium flux, dopamine EC20 potentiation; in the data active = potentiation above about 30%
# D3 antag: blocks the human D3 dopamine receptor; 360,000 tested, 2.5% active; max response, negative = inhibition, %; D3R cells, DiscoveRx beta-arrestin luminescence, antagonist mode; active compounds read low; P35462; in the data active = max response below about -50%; inconclusive = no clear call, values can overlap the other calls
#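 Cells plated overnight at 1500 cells/well, then exposed to library compounds with dopamine controls for 90 minutes at 37 degrees C. DiscoveRx reagent added for 30–60 minutes at room temperature; luminescence read, quantitative HTS format.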
# BCR signal inh: blocks chronic active B-cell receptor signaling; Potency, µM (titrated, usually from 46.1 µM), usual class: inhibitors; 340,000 tested, 0.05% active; AID 493014; ABC-DLBCL IkBa-CBG/CBR reporter, luminescence ratio, 4 h; active = well fitted inhibition curve with a large enough effect in the signal ratio, with a control signal flat, not every such curve was filed as active; inconclusive = small, poorly fitted or top-dose-only effect, or effect the other way, or a change in a side signal; the % refers to the signal ratio
#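 Cell line TMD8 (human ABC DLBCL), stably expressing tet-inducible CBG68-IkBa fusion and CBR; IMDM/0.5% FBS; cpd up to 46 uM; dox induction, 4 h, 37C/5% CO2; dual luminescence; green/red ratio; MG132 control.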
# D1 agonist: agonists of human D1 dopamine receptor. P21728. HEK293 T-REx D1 cells, calcium flux, agonist mode. activation, % at 2 µM. 360,000 tested, 1% active. AID 504660; in the data active = activation above about 30%
#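 Inducible HEK293 T-REx D1 cells, force-coupled to calcium signalling, were plated at 4000 cells/well with tetracycline and held overnight at 30 C. After no-wash calcium dye loading, compound-evoked calcium rise over 180 s flagged agonists.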
# Hits are given with their value; - = inactive; ? = inconclusive; . = no result shown.
SMILES,D3 ag,D1 antag,D1 potentiator,D3 antag,BCR signal inh,D1 agonist
Cc1ccccc1CNC(=O)CN1CCSc2ccccc21,-,-31,-,.,.,-
CCn1c(O)c(N=N)c2ccccc21,-,-,-,-,-,-
Cc1ccc(N=C2c3ccccc3C(=O)C2[N+](=O)[O-])cc1C (stereo not given),-,-,-,-58,-,-
CN1CCC(N(C)C(=S)Nc2ccc(SC(F)F)cc2)CC1,-,-33.6,-,-,-,-
COc1ccc(Cn2c(=O)c3oc4ccccc4c3n(Cc3ccc(F)cc3)c2=O)cc1,-,-,-,.,.,-
COc1ccc2ccccc2c1C1NC(=O)c2ccccc2N1 (stereo not given),-,.,.,-,.,.
COCCCNC(=O)Cn1ncc2c(=O)oc3ccccc3c21,-,-30.3,-,-,-,-
CCCc1nc2sc3ccccc3c(=O)c2c(=O)n1Cc1ccc(OC)cc1,-,-,-,-,-,-
O=C(CCSCc1ccccc1Cl)NCc1ccc(F)cc1Cl,-,-,-,.,-,68
O=C(Nc1cc(-c2nc3cc(Cl)ccc3o2)ccc1Cl)c1cc2ccccc2o1,-,-,-,.,.,-
C[C@H]1Cn2cnc(C(=O)NCC(=O)OC(C)(C)C)c2C(=O)N1,-,.,.,-,.,.
Cc1ccc2oc(C(=O)N(Cc3sccc3C)C3CCS(=O)(=O)C3)c(C)c2c1 (stereo not given),-,-,-,.,.,-
COc1ccc(NC(=O)CCCc2nnc3n(C)c(=O)c4sccc4n23)cc1,-,-31,-,-,-,-
O=C(NCc1ccc2c(c1)OCO2)c1ccc(NC(=O)C2CCCO2)cc1 (stereo not given),-,-,-,?,?,-
O=C(CN1C(=O)S/C(=C\C=C\c2ccccc2)C1=O)Nc1ccccc1C(=O)O,-,-,-,-,-,-
NC(=O)CC(NC(=O)c1ccccc1)c1ccc(NCCOc2ccccc2)c([N+](=O)[O-])c1 (stereo not given),-,-35,-,-,?,-
CNc1ncnc2c1ncn2[C@H]1CN(CCOC)C[C@@H](CO)O1,-,.,.,-56,.,.
CC(C)(CNC(=S)NCCc1ccccc1)CNC(=S)NCCc1ccccc1,-,-30,-,-,?,-
Cc1ccc(-c2nnc(Nc3ccc(CC(N)=O)cc3)c3ccccc23)cc1S(=O)(=O)NCCO,-,-,-,-,-,-
CCOc1cccc(CC(=O)N2CCc3c([nH]c4ccccc34)C2c2ccc(Cl)cc2)c1OCC (stereo not given),-,-86,-,.,.,-
COc1ccc(Cl)cc1-n1c(=S)sc2c(=O)[nH]c(SCC(=O)NCC3CCCO3)nc21 (stereo not given),-,-,-,-58,-,-
CC(=O)c1cc(C#N)c(Oc2ccc(Cl)cc2Cl)nc1C,-,.,.,-56,.,.
C(=C\c1ccccc1)/CN1CCN(c2ncnc3c2oc2ccccc23)CC1,40,-,-,-,-,-
CCCCc1nc2ccccc2c(N)c1CCC (tested in a mixture with another compound),-,-47,-,-,?,50
N#Cc1ccc(S(=O)(=O)N2CCCN(c3ccc(C(F)(F)F)cn3)CC2)cc1,-,-36,-,-,-,-
SMILES,D3 ag,D1 antag,D1 potentiator,D3 antag,BCR signal inh,D1 agonist
N#C/C(=C\c1ccc(Sc2ccccc2)o1)c1nc2ccccc2[nH]1,-,-,-,-,-,-
CC1CC(=O)Nc2ccccc2N1C(=O)COc1ccccc1C(N)=O (stereo not given),-,.,.,-,.,.
Cc1ccc(C(=O)N2CCN(CCNC(=O)C(=O)NCc3ccc(Cl)cc3)CC2)cc1,-,-,-,-78,-,-
Cc1cccc(C)c1NC(=S)NCCc1ccc(O)c(O)c1,-,-47.6,-,-,?,-
CN(CC(=O)Nc1ccc(F)cc1)C(=O)CSc1ccc2c(c1)OCCO2,-,-,-,-,-,-
COc1cccc(CNC(=O)Cn2ncn3nc(-c4cccs4)cc3c2=O)c1,-,-,-,.,.,-
CCOC(=O)c1c(C)[nH]c(C)c1S(=O)(=O)NCC1CCN(Cc2ccc(C)cc2)CC1,-,-,-,-54,-,-
O=C(Cc1ccc(F)cc1)NCCc1csc(-c2ccc(C(F)(F)F)cc2)n1,-,-,-,.,.,-
